tim23-1 inh: growth inhibitors of tim23-1 mutant yeast, primary screen, luminescence, uHTS; inhibition, % at 20 µM; 330,000 compounds, 1.3% hits; S. cerevisiae tim23-1 growth, BacTiter-Glo luminescence, 24 h;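 active = growth inhibition of the mutant yeast at or above 50%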;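 also: temperature-sensitive mutant grown at 25 °C; plate controls were DMSO-treated mutant yeast for no effect and medium wells lacking yeast for full effect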
PfHsp90 set2: growth inhibition of PfHsp90-expressing yeast, primary screen, antimalarial PfHsp90 inhibitor project, S. cerevisiae, BacTiter-Glo luminescence, single point, set 2; 310,000 compounds, 0.32% hits; BacTiter-Glo ATP, 48 h; yeast lacking PDR1 and PDR3 efflux regulators; inhibition, % at 9.4 µM;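 active = every replicate shows inhibition above about 80%, whatever the replicate mean, limit read from the data; inconclusive = mean inhibition reaches the set limit but some replicate falls short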;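 also: 0% = DMSO neutral controls and 100% = 20 µM radicicol positive controls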
tim10-1 inh: growth inhibitors of tim10-1 mutant yeast, primary screen, luminescence, uHTS | S. cerevisiae tim10-1 ts strain growth, BacTiter-Glo, 24 h | inhibition, % at 20 µM | 330,000 compounds, 2.2% hits;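 active = inhibition of at least 40%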;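 also: mutant grown at 25 °C; 0% = DMSO wells with yeast and 100% = wells holding no yeast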
SKKanGAS inh: S. pyogenes SKKanGAS growth inhibitors in kanamycin, primary screen, streptokinase expression inhibitor project, SKKanGAS strain, BacTiter-Glo luminescence; 6 h; inhibition, % at 7.5 µM; 300,000 compounds, 1.3% hits; AID 1662, 2009;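 active = mean replicate score, as percent of positive control median, at least 50; inconclusive = mean below 50 but one replicate at or above 50; inactive = mean and every replicate below 50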;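 also: strain carries kanamycin resistance gene driven by streptokinase promoter and grows in 40 µg/ml kanamycin; loss of luminescence reflects streptokinase promoter inhibition or plain growth inhibition; 0% = median of DMSO wells and 100% = positive control at its reference dose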
TIM10 inh: growth inhibitors of isogenic TIM10 control yeast, primary screen, counter-screen for tim10-1 yeast inhibitor project, luminescence, uHTS; inhibition, % at 10 µM; 330,000 compounds, 1.4% hits; S. cerevisiae TIM10 strain growth, BacTiter-Glo luminescence, 24 h;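 active = inhibition of 40% or more at the single tested concentration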;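 also: wild-type TIM10 isogenic control strain grown at permissive 25 °C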
tim10-1 conf: growth inhibitors of tim10-1 mutant yeast, confirmation, single concentration, luminescence, S. cerevisiae. shares compounds with tim10-1 inh. S. cerevisiae tim10-1 ts strain growth, BacTiter-Glo, 24 h. inhibition, % at 20 µM. 7,400 compounds, 56% hits. AID 463213, 2010;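 active = inhibition of yeast growth at or above a set limit in either of two repeat tests at 20 µM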;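 also: tim10-1 mutant grown at permissive 25 °C to find synthetic lethal compounds; 0% = DMSO yeast wells and 100% = medium wells without yeast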
tim10 confirm: growth inhibitors of wild-type TIM10 yeast, confirmation, counter-screen for tim10-1 synthetic lethality project, single concentration, luminescence, S. cerevisiae; shares compounds with TIM10 inh; S. cerevisiae tim10 strain growth, BacTiter-Glo luminescence, 24 h; inhibition, % at 10 µM; 4,600 compounds, 63% hits; AID 463215, 2010;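 active = inhibition of yeast growth at or above a set limit in either of two replicates at 10 µM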;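 also: this counterscreen used the strain with wild-type TIM10; 0% = yeast with DMSO and 100% = medium wells lacking yeast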
Numbers without * were called inactive; u = inconclusive; x = no result shown. Shown are actives, neighbours in structure and some others; about 4.4% of the full set was active somewhere.

SMILES	tim23-1 inh	PfHsp90 set2	tim10-1 inh	SKKanGAS inh	TIM10 inh	tim10-1 conf	tim10 confirm
Oc1ccc(Cl)cc1-c1cc(-c2ccccc2Cl)[nH]n1	37	4	49*	3	41*	36*	37*
CC(C)(C)OC(=O)C[C@H]1C/C=C\C[C@H](CC(=O)NCCO)C(=O)N[C@@H](Cc2ccccc2)COC1=O	-3	9	-13	x	0	x	x
CC(=O)c1ccc(-c2ccccc2[C@H]2[C@H]3C=CC[C@@H](C)[C@@H]3C(=O)N2Cc2ccccc2)cc1	38	x	45*	24	43*	30*	28
CC(C)Nc1nnc(Sc2ccc(Cl)cc2[N+](=O)[O-])s1	48	44	79*	-5	69*	72*	8
COc1ccc(NS(=O)(=O)c2ccc3oc(=O)c4[nH]c(=O)c(=O)n(C)c4c3c2)cc1	13	-5	-1	3	12	x	x
COc1ccc(C)c2sc(N3CCCC3)nc12	46	x	44*	-6	44*	33*	26
COc1ccc(Cl)cc1C(=O)Nc1ccc(NC(C)=O)cc1	16	28	8	3	5	x	x
N#C/C(=C\C=C\c1ccccc1[N+](=O)[O-])C(=O)NC1CCCCC1	30	x	55*	-1	43*	47*	53*
OCCn1c(C(F)(F)F)nc2ccccc21	12	19	-6	1	10	x	x
Cc1ccc(S(=O)(=O)Nc2c(C)cc(C)nc2Cl)cc1	17	8	31	-1	12	x	x
Cc1ccc2c(c1)c(/C=C/c1cc[n+](C)cc1)c(C)n2C	-3	11	16	-2	18	x	x
NC(=O)/C(=N\OC(=O)c1ccco1)c1nc(-c2ccc(Br)cc2)cs1	47	-19	43*	-4	46*	40*	43*
Cc1c(CCC(=O)O)c(=O)oc2cc(OCc3ccccc3Br)ccc12	-4	1	2	27	7	x	x
Cc1cccc(/C=C2\Oc3cc(OS(C)(=O)=O)ccc3C2=O)c1	46	-10	47*	-1	43*	37*	-22
Cn1c(=O)n(Cc2ccccc2)c(=O)c2c1nc1n2CCCN1CCc1ccccc1	42	52	43*	6	47*	41*	34*
CCc1ccc(OCC(=O)O/N=C(\N)Cc2ccc([N+](=O)[O-])cc2)cc1	47	-26	57*	-6	60*	73*	41*
CN(CC(=O)Nc1ccc(Cl)c(Cl)c1)C(=O)C12CC3CC(CC(C3)C1)C2	20	30	45*	8	60*	19	53*
Cc1nn2c(-c3ccc(F)cc3)ccnc2c1Br	21	5	9	-1	9	x	x
CC1=Nc2ccccc2/C1=C\c1nc(-c2ccccc2)oc1O	26	-20	42*	28	45*	34*	35*
Cc1ccc(NC2=C(Cl)C(=O)OC2OC(=O)c2ccc(C)cc2)cc1 (stereo not drawn)	43	17	29	-1	36	x	x
O=c1[nH]c(C2CCN(S(=O)(=O)c3cccc([N+](=O)[O-])c3)CC2)nc2c1nnn2Cc1ccccc1	11	5	-2	7	11	x	x
CC(C)C[C@H]1CN=C(Nc2ccccc2)N1CC1CCC(C(C)(C)C)CC1 (stereo partly drawn)	50	-1	43*	x	42*	32*	42*
O=C(c1ccc([N+](=O)[O-])cc1)N1CCN(C2=NS(=O)(=O)c3ccccc32)CC1	16	14	3	-1	3	x	x
COc1ccc(-c2cn3cc(C)ccc3n2)cc1OC	39	-3	50*	-11	67*	43*	60*
CNC(=O)C1CN(C(=O)c2cccc(S(=O)(=O)N3c4ccccc4CC3C)c2)c2ccccc2O1 (stereo not drawn)	24	x	15	x	15	x	x
SMILES	tim23-1 inh	PfHsp90 set2	tim10-1 inh	SKKanGAS inh	TIM10 inh	tim10-1 conf	tim10 confirm
Cc1ccc(/C(N)=N/OC(=O)c2ccc3ccccc3c2)cc1	49	5	54*	-13	55*	53*	66*
COc1ccc(NC(=O)NCC(C)CSc2ccc(C)cc2)c(OC)c1 (stereo not drawn)	11	-12	12	-2	1	x	x
COc1ccc(-c2cc(C(=O)N3CCN(C(c4ccccc4)c4ccccc4)CC3)no2)cc1	37	-9	59*	-1	69*	63*	54*
C=C1CCC[C@]2(C)C[C@H]3OC(=O)C(CN4CC(C)OC(C)C4)[C@H]3C[C@@H]12 (stereo partly drawn)	43	8	42*	-5	40*	31*	37*
Cc1cccc(C(=O)Nc2cc(Cl)ccc2-n2cncn2)c1[N+](=O)[O-]	28	-9	35	9	22	x	x
COc1ccc(CCNC(=O)c2noc(C)c2[N+](=O)[O-])cc1OC	5	4	-4	4	7	x	x
COc1ccc(NC(=O)C(OC(=O)Cn2cnc3c2c(=O)n(C)c(=O)n3C)c2ccccc2)cc1Cl (stereo not drawn)	x	-16	x	x	x	x	x
Fc1ccc2c(c1)C(c1ccc(N3CCOCC3)cc1)=NNC(c1cccs1)=N2	37	x	42*	16	55*	28	36*
CCCN(CCC)C(=S)NC(=O)c1ccc(Cl)cc1Cl	42	19	54*	-11	40*	28	37*
COc1cccc(-c2nn(C)c3sc(C(=O)N4CCN(c5ccccn5)CC4)cc23)c1	30	-106	43*	15	41*	32*	-16
CCOc1cc(/C=C2\N=C(SCC)SC2=O)cc([N+](=O)[O-])c1OC(C)=O	6	-20	32	17	17	x	x
COc1ccc(-c2cc(C(=O)Nc3cccnc3)no2)cc1OC	25	0	18	-4	1	x	x
O=C(COc1ncnc2sccc12)NC1CCCCC1	-12	-26	-7	x	-3	x	x
O=C(Nc1ccc(NC(=O)c2cccs2)cc1)c1cccs1	-3	10	-45	-1	-7	x	x
N#CCC(=O)Nc1ccc(C(=O)OCC(=O)N2CCN(C(=O)c3ccco3)CC2)cc1	1	-25	0	x	-7	x	x
COc1ccc2c(c1)[nH]c1c(N3CCN(Cc4ccc5c(c4)OCO5)CC3)ncnc12	44	7	47*	11	47*	42*	27
CN(c1cccc(Cl)c1)S(=O)(=O)c1cccc(C(=O)NCc2ccncc2)c1	14	13	-8	x	-1	x	x

Bioassay records from PubChem BioAssay.
